Measurements: PubChem BioAssay (NCATS)
Inconclusive results are not listed. Entries that show only a call come without a potency. The source made the active and inactive calls. Calls follow the shape of the dose curve; as a rule, active = well fitted curve in the direction sought with a large enough effect; inconclusive = small, poorly fitted or top-dose-only effect, or another doubt; inactive = no such curve, though single readings can be large; an effect the other way counts as inactive or inconclusive.

Columns and labels:
[1] = qHTS for Inhibitors of Ubiquitin-specific Protease USP2a Using CHOP2 as the Reporter: Cytotox Assay (AID 652170); also: nearly all actives have a fitted effect of over 70% in size; also: potency is read from the fitted curve at half-maximal effect
How it was run: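 HCT116 human colon cancer cells, 600 per well in DMEM with 10% FBS, exposed to compounds for 72 hr at 37 deg C. ATP measured by CellTiter-Glo luminescence, normalized to DMSO cells and no-cell background.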

[2] = biological target: Ubiquitin carboxyl-terminal hydrolase 2 (Homo sapiens) (UniProt O75604); test: qHTS for Inhibitors of Ubiquitin-specific Protease USP2a Using CHOP2 as the Reporter: K484 Substrate (AID 652173);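 also: cleavage of internally quenched K48 di-ubiquitin substrate measured as rising fluorescence over time; nearly all actives have a fitted effect of over 70% in size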; also: potency is read from the fitted curve at half-maximal effect
How it was run: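 USP2 (dispensed at 5 nM) was pinned with compounds, then DiUb K48 internally quenched fluorescent substrate (dispensed at 100 nM) was added. The buffer was 20 mM Tris pH 8, 2 mM beta-mercaptoethanol and 0.05% CHAPS. Cleavage was read kinetically as rising fluorescence, Ex 525/Em 598.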

[3] = biological target: Calcium and integrin-binding protein 1 (Homo sapiens) (UniProt Q99828); test: Primary qHTS for Identification of Calcium Integrin Binding Protein 1 (CIB1) Competitor (AID 1508620);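 also: GST tagged CIB1 binding a fluorescein labelled alphaIIb integrin peptide tracer; top concentration of the series differs between compounds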
How it was run: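 Fluorescence polarization competition: CIB1-GST (1 uM final) preincubated with compound 15 min at room temperature, then FITC-labeled alphaIIb peptide (100 nM final) added for another 15 min. Polarization read at Ex 480/Em 540.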

Sequence of Ubiquitin carboxyl-terminal hydrolase 2 (Homo sapiens) (O75604 whole entry, looked up): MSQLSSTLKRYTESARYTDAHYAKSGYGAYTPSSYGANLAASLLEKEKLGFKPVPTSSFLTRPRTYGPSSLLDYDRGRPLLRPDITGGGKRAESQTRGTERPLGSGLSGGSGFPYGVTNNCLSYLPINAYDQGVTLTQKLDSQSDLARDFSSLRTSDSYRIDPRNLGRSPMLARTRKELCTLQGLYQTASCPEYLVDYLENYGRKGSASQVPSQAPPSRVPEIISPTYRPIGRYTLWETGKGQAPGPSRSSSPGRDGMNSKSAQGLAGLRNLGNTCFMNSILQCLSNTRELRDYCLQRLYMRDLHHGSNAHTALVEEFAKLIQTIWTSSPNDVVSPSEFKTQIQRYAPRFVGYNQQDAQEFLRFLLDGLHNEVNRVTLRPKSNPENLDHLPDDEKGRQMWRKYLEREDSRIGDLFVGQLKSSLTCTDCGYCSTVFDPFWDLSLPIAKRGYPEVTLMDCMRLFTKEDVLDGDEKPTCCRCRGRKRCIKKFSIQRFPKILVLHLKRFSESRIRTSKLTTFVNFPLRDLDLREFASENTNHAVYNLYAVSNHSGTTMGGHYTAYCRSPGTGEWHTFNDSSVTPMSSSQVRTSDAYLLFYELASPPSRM
Sequence of Calcium and integrin-binding protein 1 (Homo sapiens) (Q99828 whole entry, looked up): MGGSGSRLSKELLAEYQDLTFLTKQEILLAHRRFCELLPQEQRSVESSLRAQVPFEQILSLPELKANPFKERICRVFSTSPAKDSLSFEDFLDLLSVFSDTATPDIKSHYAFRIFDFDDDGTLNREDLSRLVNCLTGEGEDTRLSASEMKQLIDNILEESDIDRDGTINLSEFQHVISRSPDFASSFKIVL

Row | Compound | Potency [1] | Potency [2] | Potency [3]
1 | O=C(Nc1nc(-c2ccccc2)cs1)c1ccncc1NS(=O)(=O)c1ccc(N2CCCC2=O)cc1 | inactive | 15.3 µM (active) | inactive
2 | Cc1ccc(-c2cc(C(=O)Nc3cccc4ccccc34)c3ccccc3n2)cc1C | inactive | 17.2 µM (active) | inactive
3 | O=C(Nc1ccc(S(=O)(=O)Nc2nccs2)cc1)C1CCC2(CCC2)CC1 | inactive | 24.3 µM (active) | inactive
4 | Cc1ccc(S(=O)(=O)Nc2cncc(C(=O)Nc3nc(-c4ccccc4)cs3)c2)cc1 | inactive | 6.85 µM (active) | inactive
5 | Cc1ccc(-c2cc(C(=O)Nc3ccn[nH]3)c3ccccc3n2)cc1C | inactive | 27.3 µM (active) | inactive
6 | Cc1ccc(S(=O)(=O)NCC(=O)Nc2nc(-c3ccccc3)cs2)cc1 | inactive | 19.3 µM (active) | inactive
7 | Cc1ccc(S(=O)(=O)Nc2cccnc2C(=O)Nc2nc(-c3ccccc3)cs2)cc1 | 14.8 µM (active) | 1.37 µM (active) | inactive
8 | Cc1ccc(S(=O)(=O)n2cc(C(=O)Nc3ccc(-c4ccccc4)cc3)c3ccccc32)cc1 | inactive | 21.7 µM (active) | inactive
9 | Cc1ccc(S(=O)(=O)Nc2ccccc2C(=O)Nc2nc(-c3ccccc3)co2)cc1 | 5.9 µM (active) | 2.73 µM (active) | inactive
10 | Cc1noc(C)c1S(=O)(=O)Nc1cnccc1C(=O)Nc1nc(-c2ccccc2)cs1 | inactive | 6.85 µM (active) | inactive
11 | CC(C)Oc1ccccc1C(=O)Nc1nc(-c2ccccc2)cs1 | inactive | 17.2 µM (active) | inactive
12 | Cc1ccc(-c2cc(C(=O)Nc3ccccc3Cl)c3ccccc3n2)cc1C | inactive | 13.7 µM (active) | inactive
13 | Cc1ccc(-c2cc(C(=O)Nc3nc4ccccc4s3)c3ccccc3n2)cc1C | inactive | 21.7 µM (active) | inactive
14 | O=C(Nc1nc(-c2ccccc2)cs1)c1ccccc1-n1cnnn1 | inactive |  | inactive
15 | O=C(Nc1ccc(S(=O)(=O)Nc2nccs2)cc1)c1ccncc1 | inactive | inactive | inactive
16 | Cc1ccc(S(=O)(=O)Nc2cccc(C(=O)Nc3nc(-c4ccccc4)cs3)c2Cl)cc1 | 11.8 µM (active) | 3.43 µM (active) | inactive
